Results filed as inconclusive are left out. Activity calls are given as the source filed them. Unless noted, no rule for the calls is given here.
Tests used:
[1] = qHTS profiling of the MIPE4 collection as inhibitors of Plasmodium falciparum (3D7) proliferation (AID 743344);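 also: scaled between DMSO vehicle wells and 0.29 µM artemisinin as full inhibition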; details: P. falciparum 3D7 in erythrocytes, SYBR Green DNA fluorescence, 72 h; at 28.5 µM unless noted
How it was run: (§1)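 Parasite DNA was quantified by SYBR Green I fluorescence (ex 485, em 535 nm) after overnight lysis in saponin/Triton buffer at room temperature. Cultures at 0.3% parasitemia and 2.5% hematocrit were first exposed to compound for 72 h at 37 C; signals were normalised to artemisinin (0.29 uM) and vehicle wells.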

[2] = qHTS profiling of the MIPE4 collection as inhibitors of Plasmodium falciparum (DD2) proliferation (AID 743345); details: P. falciparum Dd2 in erythrocytes, SYBR Green DNA, 72 h; at 28.5 µM unless noted
How it was run: as §1

[3] = qHTS profiling of the MIPE4 collection as inhibitors of Plasmodium falciparum (DD2) proliferation (Rep 2) (AID 743346); details: P. falciparum Dd2 in erythrocytes, SYBR Green DNA, 72 h; at 28.5 µM unless noted
How it was run: as §1

[4] = qHTS profiling of the MIPE4 collection as inhibitors of Plasmodium falciparum (HB3) proliferation (AID 743347);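 also: plate controls were DMSO vehicle wells for no effect and artemisinin wells for full effect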; details: P. falciparum HB3 in erythrocytes, SYBR Green DNA, 72 h; at 28.5 µM unless noted
How it was run: as §1

[5] = High-throughput drug toxicity screening in the BPDCN cell line Gen2.2 (AID 1224824); details: Gen2.2 BPDCN cells; at 45.8 µM (top of the series) unless noted;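 also: cells exposed to compounds for 48 h before reading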
How it was run: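 CellTiter-Glo luminescence after 48 h compound exposure of Gen2.2 cells; percent activity set with DMSO as 100% and bortezomib (9.2 uM final) as 0%. Cells seeded at 500 per well, RPMI + 10% FBS, 37 °C.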

[6] = High-throughput drug toxicity screening in the BPDCN cell line Cal-1 (AID 1224825); details: Cal-1 BPDCN cell viability, qHTS; at 45.8 µM (top of the series) unless noted
How it was run: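 Percent activity derived from CellTiter-Glo luminescence, scaling DMSO to 100% and 9.2 uM final bortezomib to 0%. BPDCN Cal-1 cells (500/well, RPMI plus 10% FBS) incubated with compounds 48 hours at 37C before reading.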

[7] = qHTS assay for measurement of the activity of small molecule inhibitors on Zika virus induced Caspase-3 activity in human iPSC derived neural progenitor cells (hNPCs) (AID 1224857; active = well fitted curve in the direction sought with a large enough effect; an effect the other way counts as inactive or inconclusive; also: nearly all actives have a fitted effect of over 65% in size; also: potency is read from the fitted curve at half-maximal effect)
How it was run: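 After overnight (16–20 h) culture at 350 cells/well, hNPCs get compound, then ZIKV 2 FFU/cell one hour later. Six hours on, Caspase-Glo 3/7 is added and luminescence measured.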

[8] = qHTS profiling for inhibitors of Plasmodium falciparum (3D7) proliferation (AID 743322);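 also: infected erythrocytes exposed to compound for 72 h before lysis; 100% = DMSO vehicle wells and 0% = 0.29 µM artemisinin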; details: P. falciparum 3D7 proliferation; at 28.7 µM (top of the series)
How it was run: as §1

[9] = qHTS profiling for inhibitors of Plasmodium falciparum (DD2) proliferation (AID 743323); details: lower = more inhibition; at 28.7 µM (top of the series)
How it was run: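 Parasite DNA quantified by SYBR Green fluorescence (ex 485, em 535 nm) after saponin/Triton lysis and overnight dark incubation. Cultures: 0.3% parasitemia, 2.5% hematocrit, 72 h, 37 C; data scaled between DMSO and 0.29 uM artemisinin.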

[10] = qHTS profiling for inhibitors of Plasmodium falciparum (HB3) proliferation (AID 743324; active = well fitted curve in the direction sought with a large enough effect; an effect the other way counts as inactive or inconclusive;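 also: 100% = DMSO vehicle wells and 0% = artemisinin-treated control wells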); details: Plasmodium falciparum HB3 blood-stage proliferation; at 28.7 µM (top of the series)
How it was run: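 SYBR Green fluorescence (485 ex/535 em) of lysed cultures, incubated overnight at room temperature in the dark, quantifies parasite DNA. Infected erythrocytes at 0.3% parasitemia and 2.5% hematocrit were exposed 72 h; values normalized to DMSO and 0.29 uM artemisinin controls.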

SMILES | parasite growth, % of DMSO control [1] [%] | parasite growth remaining, % of DMSO control (lower = more inhibition) [2] [%] | parasite growth, % of control (lower = inhibition) [3] [%] | growth, % of control [4] [%] | cell viability, % of control (lower = more cytotoxic) [5] [%] | viability (% of control) [6] [%] | Potency [7] | remaining parasite growth % (stronger effect = lower value) [8] [%] | activity, percent of control [9] [%] | remaining proliferation (% of control), lower = more inhibition [10] [%]
CC1(C)Cc2c(sc(NC(=S)NC(=O)c3ccccc3)c2C(=O)O)CO1 | 90.4 | 100 | 110 | 103 | 100 | 95.7 | 20.9 µM (active) | – | – | –
Cc1ccc([C@@H]2O[C@H](CO)[C@@H](O)[C@H](O)[C@@H]2O)cc1Cc1ccc(-c2ccc(F)cc2)s1 | 134 | 118 | 75.3 | 310 | 126 | 48.1 | inactive | – | – | –
O=C1NC(=O)C(=Cc2ccc3c(c2)OC(F)(F)O3)S1 | 86.7 | 95.4 | 126 | 125 | 54.2 | 83 | inactive | – | – | –
NC(=O)c1cccc2[nH]c(-c3ccc([C@H]4CCCN4)cc3F)nc12 | 5.38 | 43.5 | 8.83 | 2.5 | 104 | 19.9 | 18.7 µM (active) | – | – | –
NS(=O)(=O)c1ccc(NC2=CC(=O)c3ccccc3C2=O)cc1 | 6.05 | 9.74 | 8.91 | 3.54 | 162 | 88.5 | inactive | – | – | –
CO[C@H]1C[C@@H]2CC[C@@H](C)[C@@](O)(O2)C(=O)C(=O)N2CCCC[C@@H]2C(=O)O[C@H]([C@H](C)C[C@@H]2CC[C@H](OCCO)[C@H](OC)C2)CC(=O)[C@H](C)C=C(C)[C@@H](O)[C@@H](OC)C(=O)[C@H](C)C[C@H](C)C=CC=CC=C1C | 4.95 | 7.69 | – | 3.94 | 10.1 | 12.7 | inactive | -1.41 | -0.639 | -1.24
C=C1C(=O)OC2C=C(C)CCC=C(C)CCC12 (stereo unspecified) | 238 | 104 | 108 | 559 | 10.5 | 11.5 | inactive | – | – | –
CNC1CCC(N(Cc2cccc(-c3ccncc3)c2)C(=O)c2sc3c(F)ccc(F)c3c2Cl)CC1 (stereo unspecified) | 4.87 | 7.02 | 23.7 | 6.39 | 0.6 | 0.705 | inactive | – | – | –
CC(C)n1cnc2c(NCCCCCCNC(=O)OC(C)(C)C)nc(NCCO)nc21 | 20.1 | 60.6 | 24.8 | 21.3 | 186 | 100 | inactive | – | – | –
CO[C@H]1C[C@@H]2CC[C@@H](C)[C@@](O)(O2)C(=O)C(=O)N2CCCC[C@@H]2C(=O)O[C@H]([C@H](C)C[C@@H]2CC[C@H](OC(=O)C(C)(CO)CO)[C@H](OC)C2)CC(=O)[C@H](C)C=C(C)[C@@H](O)[C@@H](OC)C(=O)[C@H](C)C[C@H](C)C=CC=CC=C1C | 5.79 | 6.2 | 9.78 | 3.93 | 6.71 | 3.11 | inactive | – | – | –
COCCCCC(=NOCCN)c1ccc(C(F)(F)F)cc1 | 47.6 | 56.9 | 49 | 47.6 | 56 | 88.3 | inactive | – | – | –
Cn1cc(C=C2C(=O)Nc3cccnc32)c2ccccc21 | 42.6 | 82.2 | 53 | 2.02 | 111 | 63.5 | inactive | – | – | –

Source: PubChem BioAssay (NCATS)
